This passage reports Inhibition results from ChEMBL document CHEMBL1157539, “Thousands of chemical starting points for antimalarial lead identification” (Nature, 2010).

The structures appear in SMILES notation.

What all share (type): functional
The subject of experiment [1] is Plasmodium falciparum. Put plainly: GSK_TCMDC: Inhibition of Plasmodium falciparum 3D7 in whole red blood cells, using parasite LDH activity as an index of growth. Test compounds present at 2uM.
In experiment [2] the test system is Plasmodium falciparum. Briefly: GSK_TCMDC: Inhibition of Plasmodium falciparum Dd2 in whole red blood cells, using parasite LDH activity as an index of growth. Test compounds present at 2uM.
A further experiment deals with HepG2. Put plainly: GSK_TCMDC: Percent inhibition of human HepG2 cell line. Test compounds present at 10uM.

For `CN1CCC(C(=O)N(Cc2ccc(-c3ccc(CNCCc4ccccc4)cn3)cc2)C2Cc3ccccc3C2)CC1.O=C(O)C(F)(F)F`, the Inhibition (in general, the percentage by which the read-out fell short of the control) with Plasmodium falciparum [1] came to 88%; in the experiment on Plasmodium falciparum [2], 97%; with HepG2 it was 65%.
`COc1cc2nc(N3CCC(CNCc4ccc(-c5ccc(C(F)(F)F)cc5)cc4)CC3)nc(N)c2cc1OC`: the Inhibition with Plasmodium falciparum [1] is recorded as 99%; in the experiment on Plasmodium falciparum [2] it was 100%; in the experiment on HepG2, 99%.
In the case of `Cc1ccc2[nH]c3c(NCCN(C)C)ncnc3c2c1`, the Inhibition worked out at 99% with Plasmodium falciparum [1], 5% in the experiment with Plasmodium falciparum [2] and 9% in the experiment on HepG2.
For the compound `COc1cc2nc(NCc3ccc(S(N)(=O)=O)cc3)nc(Nc3ccc(Oc4ccccc4)cc3)c2cc1OC`, the Inhibition is 100% in the experiment on Plasmodium falciparum [1], 100% with Plasmodium falciparum [2] and 14% with HepG2.
As to `Cc1nc2ccc(F)cc2n1C1CCN(C(=O)Cc2ccc(F)c(F)c2)CC1`, the Inhibition was 100% in the experiment on Plasmodium falciparum [1], 99% in the experiment on Plasmodium falciparum [2] and 2% in the experiment on HepG2.
For the compound `Nc1nc2c(ncn2OC[C@H](CO)OCP(=O)(O)O)c(=O)[nH]1`, the results for the Inhibition in the experiment on Plasmodium falciparum [1], in the experiment with Plasmodium falciparum [2] and in the experiment on HepG2 were 94%, 61% and 5%, respectively.
Consider `CC(C)(C)OC(=O)NCCc1cccc(-c2c[nH]c3ncc(-c4cccc(NS(C)(=O)=O)c4)cc23)c1`, for which the values for the Inhibition in the experiment on Plasmodium falciparum [1], in the experiment with Plasmodium falciparum [2] and in the experiment on HepG2 were 97%, 71% and 16%, respectively.
Consider `O=C(Nc1cccc(F)c1)NC1CCN(c2ccnc3cc(Cl)ccc23)CC1.O=C(O)C(F)(F)F`, for which the Inhibition with Plasmodium falciparum [1] is 96%; in the experiment on Plasmodium falciparum [2], 37%; with HepG2 it was 11%.
The like results for `Cc1ccc(Cn2c(N3CCC(C(=O)NCc4ccccn4)CC3)nc3ccccc32)cc1` were, in that order, 100%, 99% and 0%.
On the same counts, the results for `COc1cc2c(cc1OC)CN(c1cc(N)c3cc(OC)c(OC)cc3n1)CC2.CS(=O)(=O)O` are 100%, 99% and 23%.
Regarding `CCCCN(Cc1cc(Cl)c(OCC)c(OC)c1)c1ccc(C(O)(C(F)(F)F)C(F)(F)F)cc1.O=C(O)C(F)(F)F`, the values for the Inhibition in the experiment on Plasmodium falciparum [1], in the experiment with Plasmodium falciparum [2] and in the experiment with HepG2 were 92%, 97% and 5%, respectively.
For `Cc1ncc(CN2CCC(C(=O)Nc3ccc(-c4nc5ccccc5o4)cc3)CC2)s1`, the Inhibition with Plasmodium falciparum [1] worked out at 82%; in the experiment on Plasmodium falciparum [2] it was 92%; in the experiment on HepG2, 0%.
In the case of `COc1cccc(-c2cc(C(=O)Nc3ccc4[nH]c(-c5ccccc5)nc4c3)[nH]n2)c1.O=C(O)C(F)(F)F`, the Inhibition in the experiment on Plasmodium falciparum [1] is given as 100%; in the experiment with Plasmodium falciparum [2], 65%; with HepG2, 68%.
For `Cc1ccc(NCc2cccc(F)c2)cc1S(=O)(=O)N[C@@H]1CCN(C#N)C1`, the values for the Inhibition in the experiment with Plasmodium falciparum [1], in the experiment with Plasmodium falciparum [2] and with HepG2 were 89%, 83% and 13%, respectively.
On the same counts, the results for `Cc1ccc(-c2nnc(Nc3ccc(C(=O)N4CCCCC4)cc3)c3ccccc23)cc1S(=O)(=O)NCC1CCCO1` (stereo not drawn) are 99%, 99% and 0%.
In the case of `Cc1c(CNCCCNc2nc3ccccc3[nH]2)sc(C(F)F)c1Br.Cl`, the Inhibition in the experiment on Plasmodium falciparum [1] is recorded as 100%; in the experiment with Plasmodium falciparum [2], 5%; in the experiment with HepG2, 9%.
Regarding `CSC1=NC(=Nc2c(C)cccc2C)C2(CCC(C(C)(C)C)CC2)N1c1ccc(O)cc1.I` (stereo not drawn), the Inhibition with Plasmodium falciparum [1] was 97%; in the experiment with Plasmodium falciparum [2], 93%; in the experiment on HepG2, 5%.
Regarding `Cl.OCCNc1nc(Nc2ccc(F)cc2)nc2ccccc12`, the Inhibition turned out to be 94% in the experiment on Plasmodium falciparum [1], 73% with Plasmodium falciparum [2] and 10% with HepG2.
For `O=C(/C=C/c1ccc([N+](=O)[O-])cc1)N1CCC(NS(=O)(=O)c2ccc(F)cc2)CC1`, the Inhibition in the experiment with Plasmodium falciparum [1] came to 96%; with Plasmodium falciparum [2], 0%; with HepG2, 0%.
As for `CC(C)n1ncc2c3c(N)nc(N)nc3ccc21`, the Inhibition came to 98% in the experiment on Plasmodium falciparum [1], 6% with Plasmodium falciparum [2] and 64% in the experiment on HepG2.
Regarding `COc1ccc2c(=NN=Cc3ccccc3)cc(C)[nH]c2c1`, the results for the Inhibition in the experiment with Plasmodium falciparum [1], in the experiment on Plasmodium falciparum [2] and in the experiment on HepG2 were 100%, 49% and 0%, respectively.
For the compound `CCCNCc1c(O)ccc2c(CNCCC)c(O)ccc12.Cl`, the Inhibition with Plasmodium falciparum [1] is reported as 100%; in the experiment on Plasmodium falciparum [2], 9%; in the experiment with HepG2, 24%.
Turning to `CN(C)CCOc1cc(NC(=O)Nc2ccc3c(c2)CCCC3=O)ccc1I`, the Inhibition in the experiment with Plasmodium falciparum [1] came out at 94%; in the experiment with Plasmodium falciparum [2], 31%; in the experiment with HepG2, 29%.
The like results for `Cl.N#Cc1ccc2c(c1)CCN(CCC1CCC(NC(=O)/C=C/c3c[nH]c4ccc(F)cc34)CC1)CC2` (stereo not drawn) were, in that order, 100%, 83% and 18%.
`CCn1c(-c2nonc2N)nc2c(-c3cccc(NC(=O)Nc4ccccc4Cl)c3)ncc(OCCCN)c21.O=C(O)C(F)(F)F`: the Inhibition in the experiment on Plasmodium falciparum [1] is on record as 99%; with Plasmodium falciparum [2], 74%; with HepG2, 2%.
For the compound `COc1ccc(CNC2CCN(C)CC2)cc1-c1ccc(S(=O)(=O)NCCc2ccccn2)cc1.O=C(O)C(F)(F)F`, the Inhibition is listed as 93% with Plasmodium falciparum [1], 17% in the experiment with Plasmodium falciparum [2] and 13% with HepG2.
With `Cc1ccc(C(O)CNc2ccnc(Nc3cccc(-c4csc(C)n4)c3)n2)cc1` (stereo not drawn), the Inhibition is recorded as 92% in the experiment on Plasmodium falciparum [1], 31% with Plasmodium falciparum [2] and 17% in the experiment with HepG2.
Regarding `O=C(N[C@@H](Cc1ccccc1)C(=O)NC1CCCCC1)c1ccc(O)c(-c2ccc(Cl)c(Cl)c2)c1`, the figures for the Inhibition in the experiment on Plasmodium falciparum [1], in the experiment with Plasmodium falciparum [2] and in the experiment with HepG2 were 98%, 99% and 0%, respectively.
As for `CCOC(=O)c1c(C)n(-c2ccccc2)c2ccc(OC(=O)COc3ccc(Cl)cc3Cl)cc12`, the Inhibition stood at 99% with Plasmodium falciparum [1], 87% in the experiment on Plasmodium falciparum [2] and 11% in the experiment on HepG2.
On the same counts, the results for `CC1(C)N=C(N)N=C(N)C1c1ccc(Cl)c(Cl)c1.Cl` (stereo not drawn) are 95%, 0% and 47%.
On the same counts, the results for `CN(C)Cc1cccc(-c2ccc(NC(=O)c3ccc4c(=O)n(Cc5ccoc5)cnc4c3)cc2)c1` are 98%, 9% and 54%.
